In PubChem BioAssay one finds composite z-score and z-score data, which are given here for six compounds.

Assay [1] deals with Plasmodium falciparum Sir2 (PF13_0152, Sir2A). Put plainly: pfSir2 binders on small-molecule microarrays, primary screen, biochemical, small-molecule microarray, 635 nm fluorescence (AID 1098).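 Also: score merges spot fluorescence intensity with its signal-to-noise ratio.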 The following applies: small-molecule microarray binding, fluorescence 635 nm; higher = more signal.
Assay [2] in a line: small-molecule microarray binders of probe aDKK1, primary screen, biochemical, biotinylated probe, 635/667 nm fluorescence (AID 1099).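 Also: score merges 667nm spot fluorescence with signal to noise across triplicate slides.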 The following applies: higher = more signal.
Assay [3] can be described thus: small-molecule microarray binders of probe aCHRDL2, primary screen, biochemical, biotinylated probe, 635/667 nm fluorescence (AID 1100). The settings on record: higher = more signal.
The nature of assay [4]: splicing luciferase reporter signal modulators, primary screen, spliceosome inhibition project, cell-based, HEK293, splice +/- reporter (AID 1101).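 Also: HEK293 cells carrying a splicing-competent luciferase reporter gene; test concentration not given here.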 The settings on record: luminescence, 24 h, higher = more signal, called active from +8 up or from −8 down.
Assay [5] concerns the target Fibroblast growth factor 10 (Homo sapiens) (UniProt O15520). Put plainly: FGF10 binders on small-molecule microarrays, primary screen, biochemical, small-molecule microarray, 635 nm fluorescence (AID 1102). The settings on record: FGF10 binding, fluorescence 635 nm, higher = more signal.
Assay [6] concerns glycogen synthase kinase-3 (GSK3A per assay name; protocol says GSK3B). Put plainly: GSK3 binders on small-molecule microarrays, primary screen, biochemical, small-molecule microarray, 635 nm fluorescence, GSK3A (AID 1103). Also: the record names both GSK3A and GSK3B. The following applies: small-molecule microarray binding, fluorescence 635 nm; higher = more signal.
In assay [7] the target is Epidermal growth factor receptor (Homo sapiens) (UniProt P00533). Put plainly: EGFR binders on small-molecule microarrays, primary screen, biochemical, small-molecule microarray, 635 nm fluorescence (AID 1104).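 Also: score merges 667 nm emission intensity with spot signal to noise over triplicate slides.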 The following applies: EGFR binding, higher = more signal.
Sequence of Epidermal growth factor receptor (Homo sapiens) (P00533 whole entry, looked up): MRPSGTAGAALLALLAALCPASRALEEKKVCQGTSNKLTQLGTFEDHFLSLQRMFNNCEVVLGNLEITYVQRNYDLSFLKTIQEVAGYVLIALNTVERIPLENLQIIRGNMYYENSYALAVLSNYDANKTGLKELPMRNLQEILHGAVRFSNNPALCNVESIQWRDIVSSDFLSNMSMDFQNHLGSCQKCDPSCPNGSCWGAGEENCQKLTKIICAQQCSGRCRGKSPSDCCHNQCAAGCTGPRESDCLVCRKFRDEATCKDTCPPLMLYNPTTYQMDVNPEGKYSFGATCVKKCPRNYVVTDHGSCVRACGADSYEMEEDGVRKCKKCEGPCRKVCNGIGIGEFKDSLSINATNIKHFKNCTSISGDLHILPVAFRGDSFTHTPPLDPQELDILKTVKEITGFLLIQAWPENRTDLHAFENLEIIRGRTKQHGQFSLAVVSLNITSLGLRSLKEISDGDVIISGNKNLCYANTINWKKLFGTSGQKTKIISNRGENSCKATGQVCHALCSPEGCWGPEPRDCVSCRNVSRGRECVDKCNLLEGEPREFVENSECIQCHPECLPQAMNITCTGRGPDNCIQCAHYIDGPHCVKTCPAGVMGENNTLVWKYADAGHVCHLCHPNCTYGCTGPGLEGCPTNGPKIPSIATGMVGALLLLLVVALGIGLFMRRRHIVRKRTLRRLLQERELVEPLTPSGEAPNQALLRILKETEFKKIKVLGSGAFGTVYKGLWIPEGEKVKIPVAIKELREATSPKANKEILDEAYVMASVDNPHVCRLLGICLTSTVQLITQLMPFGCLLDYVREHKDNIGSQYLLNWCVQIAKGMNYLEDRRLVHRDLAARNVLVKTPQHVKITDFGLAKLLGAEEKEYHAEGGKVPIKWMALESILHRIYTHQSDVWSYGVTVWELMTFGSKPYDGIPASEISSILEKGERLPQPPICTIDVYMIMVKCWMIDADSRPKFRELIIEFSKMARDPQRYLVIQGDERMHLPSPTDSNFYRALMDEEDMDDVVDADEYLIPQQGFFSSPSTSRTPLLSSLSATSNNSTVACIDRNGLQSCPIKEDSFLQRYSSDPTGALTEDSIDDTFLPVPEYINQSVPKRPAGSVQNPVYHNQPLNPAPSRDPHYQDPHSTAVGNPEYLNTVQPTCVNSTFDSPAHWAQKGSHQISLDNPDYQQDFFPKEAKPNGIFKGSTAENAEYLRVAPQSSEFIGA
Assay [8] addresses Follistatin-related protein 3 (Homo sapiens) (UniProt O95633). Description: FSTL3 binders on small-molecule microarrays, primary screen, biochemical, small-molecule microarray, 635 nm fluorescence (AID 1105).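 Also: score merges emission near 667 nm and signal to noise per printed spot across three slides.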 The settings on record: FSTL3 binding, higher = more signal.
For assay [9], the target named is Dickkopf-related protein 1 (Homo sapiens) (UniProt O94907). Put plainly: DKK1 binders on small-molecule microarrays, primary screen, biochemical, small-molecule microarray, 635 nm fluorescence scan (AID 1106).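 Also: score merges emission near 667 nm with signal to noise over three replicate slides.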 The following applies: DKK1 binding, higher = more signal.
Sequence of Dickkopf-related protein 1 (Homo sapiens) (O94907 whole entry, looked up): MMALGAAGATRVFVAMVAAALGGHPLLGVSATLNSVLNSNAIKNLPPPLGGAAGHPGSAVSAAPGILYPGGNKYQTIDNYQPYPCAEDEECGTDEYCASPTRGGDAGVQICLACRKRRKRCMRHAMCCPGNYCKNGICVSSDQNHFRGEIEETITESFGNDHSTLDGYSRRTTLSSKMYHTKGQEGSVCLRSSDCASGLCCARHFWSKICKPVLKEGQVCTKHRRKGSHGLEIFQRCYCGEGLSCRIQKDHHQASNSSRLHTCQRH
For assay [10], the system named is Inhibin beta A chain (activin A). Description: INHBA (activin A) binders on microarrays, primary screen, biochemical, small-molecule microarray, 635 nm fluorescence scan (AID 1107).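 Also: mouse activin A protein probed at 4.33 µg/mL on printed slides; score merges bound-protein fluorescence near 667 nm with spot signal-to-noise.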 The settings on record: small-molecule microarray binding, higher = more signal.
Assay [11] has as its system Human papillomavirus type 1a protein E7 (residues 44-93). Put plainly: HPV1a E7 fragment binders on microarrays, primary screen, biochemical, small-molecule microarray, residues 44-93, 635 nm fluorescence (AID 1108).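 Also: E7 fragment applied at 1 µg/mL in TBST for 1 h at 4 C; score combines spot fluorescence with its signal to noise ratio.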 The following applies: small-molecule microarray binding, fluorescence 635 nm; higher = more signal.
A short description of assay [12]: modulators of HCV replicon luciferase signal, primary screen, HCV replication inhibitor project, Huh7 cells, luciferase reporter (AID 1109).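 Also: huh7 hepatoma cells harbouring a luciferase neomycin HCV replicon reporter; luciferase luminescence as measure of HCV replicon replication; test concentration not given here.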 The following applies: 48 h, higher = more signal.
Assay [13] addresses Left-right determination factor 2 (Homo sapiens) (UniProt O00292). Put plainly: LEFTY2 binders on small-molecule microarrays, primary screen, biochemical, small-molecule microarray, 635 nm fluorescence scan (AID 1110). The settings on record: LEFTY2 binding, higher = more signal.
The target in assay [14] is Calmodulin-1 (Homo sapiens) (UniProt P0DP23). Put plainly: CALM1 binders on microarrays, EGTA buffer, profiling panel, biochemical, small-molecule microarray, Cy5-labelled CALM1 (AID 1111).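 Also: labelled calmodulin applied in Tris saline Tween buffer holding calcium plus EGTA and DTT.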 The following applies: Cy5-CALM1 binding fluorescence, higher = more signal.
For assay [15] the target is unchanged. Put plainly: calcium-bound CALM1 binders on microarrays, profiling panel, artefact control for SMM control-protein annotation, biochemical, small-molecule microarray, Cy5-labelled CALM1, plus calcium (AID 1112).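 Also: score merges spot fluorescence with signal to noise from triplicate slides.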 The settings on record: Cy5-CALM1 binding fluorescence, higher = more signal.
Assay [16] in a line: small-molecule microarray binders of probe aWnt5a, primary screen, biochemical, biotinylated probe, 635/667 nm fluorescence (AID 1113).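 Also: score merges 667 nm fluorescence intensity with signal-to-noise per printed feature.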 The settings on record: higher = more signal.
Assay [17] in a line: small-molecule microarray binders of probe aShh, primary screen, biochemical, biotinylated probe, 635/667 nm fluorescence (AID 1114).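 Also: probe is biotin-labelled aShh protein from a stem cell growth factor screen; measures binding of labelled protein to compounds printed on the slide; score merges feature fluorescence at 667 nm with signal-to-noise.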 The settings on record: higher = more signal.
Assay [18] can be described thus: small-molecule microarray binders of probe aNog, primary screen, biochemical, biotinylated probe, 635/667 nm fluorescence (AID 1115).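 Also: probe is biotinylated aNog protein used at 0.15 µg/mL for 1 h at 4 C; z-score combines 667 nm fluorescence of each spot with its signal to noise.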 The settings on record: higher = more signal.
For assay [19], the target named is Torsin-1A-interacting protein 1 (Homo sapiens) (UniProt Q5JTV8). Description: LAP1 binders from COS7 cell lysate, primary screen, small-molecule microarray, 635/667 nm fluorescence (AID 1116). The settings on record: COS7-hLAP1 lysate binding, 635 nm fluorescence, higher = more signal.
Sequence of Torsin-1A-interacting protein 1 (Homo sapiens) (Q5JTV8 whole entry, looked up): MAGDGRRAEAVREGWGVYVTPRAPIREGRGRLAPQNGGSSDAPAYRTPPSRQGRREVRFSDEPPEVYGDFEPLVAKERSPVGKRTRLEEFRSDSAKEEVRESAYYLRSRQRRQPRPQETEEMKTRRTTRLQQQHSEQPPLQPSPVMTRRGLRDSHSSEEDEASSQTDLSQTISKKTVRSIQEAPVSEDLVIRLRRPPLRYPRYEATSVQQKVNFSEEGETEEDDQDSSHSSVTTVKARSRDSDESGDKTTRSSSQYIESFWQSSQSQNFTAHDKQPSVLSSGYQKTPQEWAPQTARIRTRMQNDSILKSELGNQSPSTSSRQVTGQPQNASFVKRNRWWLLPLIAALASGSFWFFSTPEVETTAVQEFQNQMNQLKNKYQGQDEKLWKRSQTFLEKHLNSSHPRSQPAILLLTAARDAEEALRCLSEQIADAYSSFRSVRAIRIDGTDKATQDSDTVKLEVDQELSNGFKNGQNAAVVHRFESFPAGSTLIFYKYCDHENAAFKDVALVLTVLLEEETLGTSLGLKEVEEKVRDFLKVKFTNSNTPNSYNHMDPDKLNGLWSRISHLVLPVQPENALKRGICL
The target of assay [20] is Alpha-bungarotoxin (Bungarus multicinctus) (UniProt P60615). Put plainly: alpha-bungarotoxin binders on microarray, profiling panel, artefact control for SMM control protein annotation, biochemical, small-molecule microarray, Alexa647 label, 635/667 nm fluorescence (AID 1117). The settings on record: alpha-BTX-A647 binding fluorescence, higher = more signal.
Sequence of Alpha-bungarotoxin (Bungarus multicinctus) (P60615 whole entry, looked up): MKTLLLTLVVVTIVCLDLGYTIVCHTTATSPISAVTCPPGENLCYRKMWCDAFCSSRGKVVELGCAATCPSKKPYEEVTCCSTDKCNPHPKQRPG

Calls of active or inactive are those of the source.

Sequence of Follistatin-related protein 3 (Homo sapiens) (O95633 whole entry, looked up): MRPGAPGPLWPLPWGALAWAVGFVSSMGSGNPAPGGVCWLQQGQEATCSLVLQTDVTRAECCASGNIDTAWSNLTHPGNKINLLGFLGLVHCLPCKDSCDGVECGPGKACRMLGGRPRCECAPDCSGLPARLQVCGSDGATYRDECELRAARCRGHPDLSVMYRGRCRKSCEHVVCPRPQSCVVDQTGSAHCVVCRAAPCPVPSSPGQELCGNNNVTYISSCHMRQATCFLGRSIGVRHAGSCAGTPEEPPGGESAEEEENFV
Sequence of Fibroblast growth factor 10 (Homo sapiens) (O15520 whole entry, looked up): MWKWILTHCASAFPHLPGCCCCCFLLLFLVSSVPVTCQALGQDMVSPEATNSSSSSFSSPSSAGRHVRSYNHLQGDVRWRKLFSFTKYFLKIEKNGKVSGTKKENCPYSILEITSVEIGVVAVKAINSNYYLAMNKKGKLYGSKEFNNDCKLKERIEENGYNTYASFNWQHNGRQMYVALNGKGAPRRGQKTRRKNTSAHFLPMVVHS
Sequence of Left-right determination factor 2 (Homo sapiens) (O00292 whole entry, looked up): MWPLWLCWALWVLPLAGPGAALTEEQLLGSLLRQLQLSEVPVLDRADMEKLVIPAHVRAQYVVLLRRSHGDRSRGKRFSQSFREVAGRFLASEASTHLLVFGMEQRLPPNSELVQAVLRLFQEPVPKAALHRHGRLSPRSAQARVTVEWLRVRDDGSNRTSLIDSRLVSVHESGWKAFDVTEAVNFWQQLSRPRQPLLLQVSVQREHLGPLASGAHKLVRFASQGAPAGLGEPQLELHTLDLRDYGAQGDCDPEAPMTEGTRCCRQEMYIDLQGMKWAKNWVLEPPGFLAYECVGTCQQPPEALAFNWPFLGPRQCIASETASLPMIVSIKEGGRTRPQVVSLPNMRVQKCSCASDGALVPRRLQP

As to `C=CC[C@@H]1C=C[C@H](ON=C[C@@H](NS(=O)(=O)c2ccc(C)cc2)[C@H](C)C=CCC(=O)OC)[C@@H](CO)O1`, the composite z-score in assay [1] was 0.296; in assay [2], -0.353; in assay [3] it was -0.642; in assay [5], 0.0083; in assay [6] it was -0.0166; in [7] it was 0.516. For the same compound, the composite z-score was 0.566 in [8]; 0.619 in assay [9]; 1.15 in assay [10]; -0.782 in assay [11]; 0.917 in [13]; -0.83 in assay [14]. For the same compound, the composite z-score is -0.984 in assay [15]; -0.13 in [16]; -0.138 in assay [17]; -0.402 in [18]; 0.269 in assay [19]; 0.452 in assay [20]. Further, the z-score in assay [4] was 0.463 (inactive); in assay [12], -0.0493.

Consider `COC(=O)CC=C1c2ccccc2[C@H](OC)[C@H]1C`, for which the composite z-score in assay [1] is -0.0214; in assay [2] it was -0.314; in [3] it was -0.624; in assay [5] it was 0.0785; in assay [6], -0.234; in assay [7] it was 0.33. Further, the composite z-score in assay [8] was 0.0242; in [9], 0.485; in [10], 1.05; in assay [11] it was -0.887; in [13], 0.398; in assay [14], -0.452. The composite z-score in assay [15] was -0.746; in [16], -0.0981; in assay [17], -0.138; in assay [18] it was -0.172; in [19] it was -0.035; in [20] it was -0.545. In addition, the figures for the z-score in [4] and in assay [12] were 0.0124 (inactive) and -0.154, respectively.

Take `CC(CCC(=O)OC[C@H]1O[C@H](C#Cc2ccccc2)C=C[C@@H]1Oc1ccc(C)cc1)=NOC(C)CN1CCCc2nc(C)c(C)cc21` (stereo not given in full): the composite z-score in assay [1] is 0.839; in assay [2], -0.143; in assay [3], -0.35; in assay [5], 0.732; in assay [6], 0.727; in assay [7] it was 0.335. Further, the composite z-score in assay [8] turned out to be 0.694; in [9], 0.397; in assay [10] it was 0.531; in assay [11], 1.21; in [13], 0.447; in [14], 0.687. Also, the composite z-score was -0.0954 in [15]; -0.0944 in assay [16]; -0.0146 in [17]; 0.125 in assay [18]; 0.132 in assay [19]; 0.898 in [20]. Moreover, the z-score in [4] is 0.00662 (inactive); in [12] it was -0.456.

On to `O=C1[C@H]2[C@H]3[C@H](O)[C@H](O)CC(=NO[C@@H]4O[C@H](CO)[C@@H](O)[C@H](O)[C@H]4O)[C@H]3CC[C@H]2C(=O)N1C[C@@H]1CCCO1`, for which the composite z-score was 0.323 in assay [1]; -0.273 in [2]; -0.344 in [3]; 0.0269 in assay [5]; -0.027 in assay [6]; 0.522 in [7]. Moreover, the composite z-score in assay [8] was 0.0553; in assay [9], -0.0079; in assay [10], -0.915; in assay [11] it was -0.429; in assay [13], 0.399; in assay [14], -0.551. Besides, the composite z-score in assay [15] was -1.1; in assay [16], -0.118; in assay [17], -0.117; in assay [18], -0.379; in assay [19], -0.367; in assay [20], -0.0473. In addition, the z-score in assay [4] was 0.0676 (inactive); in [12], -0.232.

For `C[C@@H]1CC[C@H]2C(=O)O[C@@H](COc3ccc(C(C)(C)C)cc3)CN2[C@H]1c1ccc(Br)cc1`, the composite z-score in assay [1] is 0.418; in assay [2], -0.251; in [3], -0.427; in [5], 0.0543; in [6], 0.158; in assay [7], -0.0032. The composite z-score was 0.0224 in assay [8]; 0.191 in assay [9]; 0.0996 in assay [10]; 0.269 in assay [11]; 0.193 in assay [13]; -0.543 in assay [14]. In addition, the composite z-score in [15] is -0.229; in [16] it was -0.0704; in assay [17], -0.214; in [18] it was 0.0762; in [19], 0.0021; in assay [20], 0.315. Also, the z-score in assay [4] is 0.0739 (inactive); in [12], -0.157.

As for `COC(=O)[C@H](C)NC(=O)CCC1CC(OC(=O)NCc2ccc3c(c2)OCO3)CC2(CCCC(COC(=O)NCCCN3CCCC3=O)O2)O1` (stereo not given in full), the composite z-score in assay [1] is 0.842; in [2] it was -0.286; in assay [3] it was -0.189; in assay [5] it was 0.601; in assay [6] it was 1.28; in assay [7], 0.638. In addition, the composite z-score in assay [8] is 0.856; in [9] it was 1.41; in assay [10], -0.109; in assay [11], 1.32; in [13], 0.849; in assay [14], 0.924. Further, the composite z-score in assay [15] was -0.151; in assay [16], -0.0644; in assay [17], -0.186; in assay [18], 0.0215; in assay [19], 0.286; in [20] it was 0.88. For the same compound, the z-score is 0.245 (inactive) in assay [4] and -1.87 in [12].
